Data reported in PubChem BioAssay AID504652 (National Center for Advancing Translational Sciences (NCATS), 2011).
About 11,000 (3.1%) of roughly 360,000 compounds were called active. This excerpt belongs to a sample that is enriched for actives. Unmarked numbers belong to inactive results. Rule as the data show it: active = activity change below about -30%; inactive = the rest.

biological target: D(1A) dopamine receptor (Homo sapiens) (UniProt P21728); assay: Antagonist of Human D 1 Dopamine Receptor: qHTS; conditions: HEK293 TREx D1 cells, calcium flux, dopamine EC80; at 10 µM; hits give low values
Sequence (P21728 whole entry, looked up): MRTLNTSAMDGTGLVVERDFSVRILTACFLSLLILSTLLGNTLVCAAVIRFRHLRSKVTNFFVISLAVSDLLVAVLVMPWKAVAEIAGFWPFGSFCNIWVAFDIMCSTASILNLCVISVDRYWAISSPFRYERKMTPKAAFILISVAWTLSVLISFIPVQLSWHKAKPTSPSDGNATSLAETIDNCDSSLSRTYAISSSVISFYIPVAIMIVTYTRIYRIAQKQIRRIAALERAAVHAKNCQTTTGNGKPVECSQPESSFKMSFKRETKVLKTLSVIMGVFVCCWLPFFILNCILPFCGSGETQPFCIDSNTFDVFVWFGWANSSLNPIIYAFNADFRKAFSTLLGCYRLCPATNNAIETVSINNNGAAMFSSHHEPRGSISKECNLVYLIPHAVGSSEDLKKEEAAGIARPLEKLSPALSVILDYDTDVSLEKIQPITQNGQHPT
Method in brief: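 Allosteric or orthosteric antagonism assessed as attenuation of the calcium response to EC80 dopamine, added 180 s after compound, in induced HEK293 Trex D1 cells loaded with no-wash calcium dye.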
% is scaled to controls: 0 for no effect and ±100 for the full control effect.

Compound	activity change, negative = inhibition
CN(C(=O)COc1ncnc2c1cnn2-c1ccccc1)C1CCCCC1	2.82%
CCOC(=O)CC1COCCN1C(=O)c1cc(COc2ccc(F)c(F)c2)on1 (centres undefined)	-41% (active)
CCOC(=O)c1ccccc1NC(=O)CCc1c(C)nc2c(c1C)c(=O)n(C)c(=O)n2C	4.81%
Cc1cc(C)cc(NC(c2nnc(-c3cccc(F)c3)o2)c2ccc(F)cc2Cl)c1 (centres undefined)	12.4%
COc1ccc(-c2cc(-c3nc(-c4cc(OC)c(OC)c(OC)c4)no3)[nH]n2)c(OC)c1	27%
COC(=O)c1sccc1NC(=O)CCC1CCCC1	1.13%
CCOC(=O)c1cccc(NS(=O)(=O)c2c(C(=O)N3CCCCCC3)c(C)n(C)c2C)c1	14.9%
N/C(Cc1ccc([N+](=O)[O-])cc1)=N\OC(=O)C1CCCCC1	-11.7%
O=C(O)C1CCCN1S(=O)(=O)c1ccc2c(c1)CCC2 (centres undefined)	-38.4% (active)
CC(=O)Nc1ccc(NC(=O)C2CCCN(S(=O)(=O)c3ccc4c(c3)CCCC(=O)N4)C2)cc1 (centres undefined)	0.61%
CCc1ccc(NC(=O)c2sc3nc4c(cc3c2N)CN(CC)CC4)cc1	-15.6%
COc1cc2nc(SCC(=O)Nc3ccccc3F)n3nc(-c4ccccc4)nc3c2cc1OC	-6.83%
CCCCNC(=O)CSc1nccn1Cc1ccccc1	23.5%
Brc1cccc(-c2nnc3n2CCC3)c1	4.2%
NC(=O)NC(=O)C(OC(=O)CCNS(=O)(=O)c1ccccc1)c1ccccc1 (centres undefined)	-53% (active)
CC1CCN(C(=O)Cn2c(=O)n(-c3ccc(Cl)cc3)c(=O)c3c4c(sc32)CCC4)CC1	-0.901%
CCn1c(C)c(C)c2cc(C(=O)NCCc3cc(OC)ccc3OC)ccc21	13.1%
CC(=O)NNC1=Nc2ccccc2N(C)C(C)C1 (centres undefined)	3.33%
COc1ccc(NS(=O)(=O)c2ccc(NC(=S)NC(=O)CC(C)C)cc2)cc1	-6.91%
Cc1ccccc1NC(=O)CN1C(=O)C(C)(C)c2ccccc21	10.3%
COc1ccc(CCN2C(=O)N(c3cccc(OC)c3)C(=O)C2CC(=O)Nc2ccccc2)cc1 (centres undefined)	-1.1%
O=C(CCc1nc(CN2CCN(S(=O)(=O)c3ccc(Br)cc3)CC2)no1)N1CCCCC1	-0.355%
O=C(c1ccc(F)c(S(=O)(=O)N2CCOCC2)c1)N(CCc1ccccc1)Cc1ccccc1	-39.2% (active)
O=C(OCC(=O)N1CCN(C(=O)c2ccco2)CC1)c1ccc(Cl)c(Cl)c1	-10.9%
